Our source for the growth values is PubChem BioAssay (NCI).

Compounds without any hit were thinned out: in the full panel of roughly 83,000, 20% have a hit.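 Method: cells in 96-well plates; compound added at one concentration; 48 h incubation; percent growth measured; values under 10 scored active.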 Unmarked numbers belong to inactive results. The source made the active and inactive calls.

Some test systems named below: NCI-H23 lung; NCI-H226 lung; NCI-H322M lung; HOP-62 NSCLC; NCI-H460 lung; HOP-92 NSCLC; NCI-H522 lung; A549/ATCC NSCLC; 786-0 renal; COLO 205 colon; DU-145 prostate; K-562 leukemia; MALME-3M melanoma; MDA-MB-231 breast; RXF 393 renal; SF-268 CNS; SF-295 CNS; SF-539 CNS; UACC-257 melanoma; M14 melanoma.
Holding throughout (test): NCI-60 one-dose screen, 48 h (100 = growth as untreated, 0 = no growth, -100 = all killed)
Holding throughout (settings): 10 µM unless noted

As for `O=c1[nH]c(-c2ccc(Cl)cc2)cn1-c1ccc(-n2cc(-c3ccc(Cl)cc3)[nH]c2=O)cc1`, the growth in the experiment with NCI-H23 lung was 95.9%; in the experiment with NCI-H226 lung, 91.1%; with NCI-H322M lung it was 115%; in the experiment on HOP-62 NSCLC, 99.8%; with NCI-H460 lung, 115%; in the experiment with HOP-92 NSCLC, 99.1%. Also, the growth in the experiment with NCI-H522 lung was 112%; with A549/ATCC NSCLC, 93.4%; in the experiment on 786-0 renal it was 96.4%; in the experiment with COLO 205 colon it was 111%; in the experiment with DU-145 prostate, 108%; with K-562 leukemia it was 113%. Besides, the growth was 97.9% in the experiment on MALME-3M melanoma; 94.7% in the experiment with MDA-MB-231 breast; 113% in the experiment on RXF 393 renal; 109% with SF-268 CNS; 101% with SF-295 CNS; 104% with SF-539 CNS. In addition, the values for the growth with UACC-257 melanoma and in the experiment on M14 melanoma were 101% and 99.2%, respectively.

For `CCN(C(=O)N1CCN(c2cc3c(cc2F)c(=O)c(C(=O)O)cn3C2CC2)CC1)c1nc(-c2ccc(C)cc2)cs1`, the growth is 6.95% (active) in the experiment with NCI-H23 lung; 3.21% (active) in the experiment on NCI-H226 lung; 10.3% in the experiment with NCI-H322M lung; 5.92% (active) with HOP-62 NSCLC; 8.41% (active) in the experiment with NCI-H460 lung; -12% (active) in the experiment with HOP-92 NSCLC. In addition, the growth was 3.2% (active) with NCI-H522 lung; 16.1% in the experiment on A549/ATCC NSCLC; 15.6% in the experiment with 786-0 renal; -21.2% (active) with COLO 205 colon; 23.6% in the experiment on DU-145 prostate; 16% in the experiment on K-562 leukemia. For the same molecule, the growth in the experiment with MALME-3M melanoma was 14.7%; in the experiment with MDA-MB-231 breast it was 6.79% (active); in the experiment on RXF 393 renal, 21.8%; in the experiment with SF-268 CNS, 21%; in the experiment on SF-295 CNS it was -3.48% (active); in the experiment on SF-539 CNS, 20.2%. Moreover, the growth in the experiment on UACC-257 melanoma was 14.6%; with M14 melanoma it was 19.6%.

`CCCCSCC(=O)c1ccccc1`: the growth is 86.2% in the experiment with NCI-H23 lung; 99.6% in the experiment with NCI-H226 lung; 89.7% in the experiment with NCI-H322M lung; 80.9% in the experiment with HOP-62 NSCLC; 109% in the experiment on NCI-H460 lung; 94.5% in the experiment with HOP-92 NSCLC. The growth with NCI-H522 lung was 58.2%; in the experiment with A549/ATCC NSCLC it was 78.1%; in the experiment with 786-0 renal, 99.8%; in the experiment with COLO 205 colon, 100%; in the experiment with DU-145 prostate, 103%; with K-562 leukemia, 97.3%. Also, the growth is 89.6% with MALME-3M melanoma; 102% with MDA-MB-231 breast; 114% in the experiment on RXF 393 renal; 97.1% with SF-268 CNS; 105% in the experiment on SF-295 CNS; 98.4% with SF-539 CNS. Besides, the growth was 80.9% in the experiment with UACC-257 melanoma and 99.4% with M14 melanoma.

With `COc1ccc(Cc2cnc(NC(=O)c3sc4ccccc4c3Cl)s2)cc1`, the growth was 28.4% in the experiment on NCI-H23 lung; 49.7% in the experiment on NCI-H226 lung; 50.8% with NCI-H322M lung; 26.3% in the experiment with HOP-62 NSCLC; 4.16% (active) with NCI-H460 lung; 79.8% with HOP-92 NSCLC. For the same molecule, the growth with NCI-H522 lung is -14.2% (active); in the experiment with A549/ATCC NSCLC it was 24.4%; in the experiment on 786-0 renal, 36.7%; with COLO 205 colon, 10.2%; with DU-145 prostate it was 25%; in the experiment with K-562 leukemia, 7% (active). Moreover, the growth is 56.6% with MALME-3M melanoma; 41.9% in the experiment on MDA-MB-231 breast; 1.01% (active) in the experiment on RXF 393 renal; 52.9% with SF-268 CNS; 14.9% with SF-295 CNS; -19.4% (active) with SF-539 CNS. The values for the growth with UACC-257 melanoma and in the experiment with M14 melanoma were 49.8% and 10.2%, respectively.

As to `Cc1cscc(C)c1=S`, the growth was 77.2% with NCI-H23 lung; 103% with NCI-H226 lung; 87% with NCI-H322M lung; 99.6% in the experiment on HOP-62 NSCLC; 48.7% with NCI-H460 lung; 108% with HOP-92 NSCLC. The growth is 50.8% with NCI-H522 lung; 88.1% with A549/ATCC NSCLC; 103% with 786-0 renal; 96.2% in the experiment with COLO 205 colon; 4.23% (active) in the experiment on DU-145 prostate; 96% in the experiment on K-562 leukemia. Further, the growth was 96.1% in the experiment with MALME-3M melanoma; 97.8% with MDA-MB-231 breast; 71.2% in the experiment with RXF 393 renal; 95.7% in the experiment with SF-268 CNS; 76% in the experiment on SF-295 CNS; 96.9% with SF-539 CNS. Further, the growth in the experiment with UACC-257 melanoma is 89%; in the experiment with M14 melanoma it was 93.1%.

Take `COc1ccc2c(c1)c(-c1nc(-c3cn(C)c4ncccc34)cs1)cn2CCO`: the growth in the experiment with NCI-H23 lung was 89.4%; with NCI-H226 lung, 70.1%; in the experiment on NCI-H322M lung, 77.7%; in the experiment on HOP-62 NSCLC, 81.2%; with NCI-H460 lung it was 74.9%; in the experiment on HOP-92 NSCLC, 70.4%. The growth was 60.5% with NCI-H522 lung; 79.8% in the experiment with A549/ATCC NSCLC; 80% in the experiment on 786-0 renal; 81.2% in the experiment on COLO 205 colon; 90.9% with DU-145 prostate; 25.2% with K-562 leukemia. Further, the growth was 110% with MALME-3M melanoma; 57% with MDA-MB-231 breast; 84.6% with RXF 393 renal; 91.1% in the experiment on SF-268 CNS; 74.1% with SF-295 CNS; 75% with SF-539 CNS. Further, the growth in the experiment with UACC-257 melanoma was 92.4%; in the experiment with M14 melanoma, 75.1%.

Regarding `O=C1CC2C=CCN2C=C1NC(=O)C1CCCCC1` (stereo not given), the growth was 97.4% with NCI-H23 lung; 104% with NCI-H226 lung; 100% in the experiment on NCI-H322M lung; 102% with HOP-62 NSCLC; 112% with NCI-H460 lung; 115% in the experiment with HOP-92 NSCLC. For the same molecule, the growth is 89.7% with NCI-H522 lung; 97.5% with A549/ATCC NSCLC; 99.5% with 786-0 renal; 105% in the experiment with COLO 205 colon; 98.9% in the experiment with DU-145 prostate; 99.9% in the experiment on K-562 leukemia. In addition, the growth in the experiment with MALME-3M melanoma was 78%; in the experiment on MDA-MB-231 breast it was 108%; with RXF 393 renal, 104%; in the experiment on SF-268 CNS it was 95.5%; in the experiment on SF-295 CNS it was 98.5%; with SF-539 CNS, 98.4%. The growth in the experiment with UACC-257 melanoma was 97.8%; with M14 melanoma, 114%.

Regarding `COC(=O)c1c2c(n3ccc(C)cc13)C(=O)c1ccccc1C2=O`, the growth in the experiment on NCI-H23 lung was 50.9%; in the experiment with NCI-H226 lung it was 62.1%; in the experiment on NCI-H322M lung it was 22.1%; in the experiment with HOP-62 NSCLC it was 78.4%; in the experiment on NCI-H460 lung, 4.07% (active); in the experiment with HOP-92 NSCLC, 76.7%. In addition, the growth with NCI-H522 lung is 47.5%; in the experiment on A549/ATCC NSCLC, -41.6% (active); in the experiment with 786-0 renal, 80.3%; with COLO 205 colon, 42.5%; with DU-145 prostate it was 75.2%; in the experiment with K-562 leukemia it was 60.8%. Further, the growth with MALME-3M melanoma was 62.2%; in the experiment with MDA-MB-231 breast, 77.9%; in the experiment with RXF 393 renal, 75.9%; in the experiment with SF-268 CNS, 74.9%; in the experiment on SF-295 CNS it was 67.6%; in the experiment on SF-539 CNS, 94.8%. The results for the growth with UACC-257 melanoma and with M14 melanoma were 72.4% and 63.5%, respectively.
